The record followed here is article PMC7819943, “Rice protein-binding microarrays: a tool to detect cis-acting elements near promoter regions in rice”.

Whole data set: some 68,000 sequences, median “fluorescence intensity (a.u.)” near 9,100, cut for the highest 2% near 16,000. The sample holds the highest values, similar sequences and a random draw of the others, so the mix is not that of the screen.

The target of the experiment is OsWRKY34 (Oryza sativa, UniProt Q0JBA9 1-250). As to the kind of experiment: protein-binding microarray (RPBM); PBS, 2% BSA, 51.3 ng/ul salmon testes DNA, 50 uM zinc acetate, 200 nM TF, 25 C, 1 h; high values mean tight binding. The settings on record: protein: recombinant; tags: N-terminal polyhistidine and DsRed monomer fusion (pET32a); label: CyDye5-dUTP incorporated in the synthesized complementary strand; 3' TTTTT single-stranded linker to array surface; dsDNA, one strand shown. An outline of the steps: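 In PBS with 2% BSA, salmon testes DNA and 50 µM zinc acetate, 200 nM protein was incubated on a custom Agilent array at 25 °C for 1 h and then washed off. The array had been made double-stranded by primer extension with Cy5-dUTP and blocked with 2% BSA. The proteins were transcription factors fused N-terminally to polyhistidine and DsRed, expressed in E. coli BL21-CodonPlus and purified on Ni–NTA. The binding signal is per-feature fluorescence intensity (arbitrary units) from an Axon 4000B scanner.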
Chain of OsWRKY34 (Q0JBA9 entry or part of it): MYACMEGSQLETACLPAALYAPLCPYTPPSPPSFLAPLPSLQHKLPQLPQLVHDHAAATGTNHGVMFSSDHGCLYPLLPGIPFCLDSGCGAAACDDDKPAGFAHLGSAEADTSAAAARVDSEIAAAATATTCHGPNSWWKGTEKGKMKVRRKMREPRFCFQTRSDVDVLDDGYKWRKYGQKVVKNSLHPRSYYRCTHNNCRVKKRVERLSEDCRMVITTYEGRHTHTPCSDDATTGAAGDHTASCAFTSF
For “ATATTTCTATGATTCTATCCCCTCCAGATTTATCGGCGCCCGGAGTCACCTAGTGCAG”, the binding signal was 8310 fluorescence intensity (a.u.).
Under “AAGGTATGGTTCTTCATTCTTGTCATTTTCTTTTGCAGCACGGAGTCACCTAGTGCAG” stands 8220 fluorescence intensity (a.u.); under “TATTTTCCTACCATTTGATTTATTGTTAAATATACTTTTTCGGAGTCACCTAGTGCAG”, 10200 fluorescence intensity (a.u.).
In the case of “GTCATTGGTGGTTTATATTGTTTGGCTTTTTTCCGGATTACGGAGTCACCTAGTGCAG”, the binding signal was 18500 fluorescence intensity (a.u.).
Under “ATCCATGGGCCTCGTTGGTTATAGCCTGTGTGCATCAACACGGAGTCACCTAGTGCAG” stands 8230 fluorescence intensity (a.u.); under “CCCACTAACTTATGGCTTTTCCCATCCGTGCTATATCCCTCGGAGTCACCTAGTGCAG”, 9270 fluorescence intensity (a.u.).
For “CCCTTTCCTTTTCTTTTTTTTTCTCATTTTATCCACAATTCGGAGTCACCTAGTGCAG” the value was 9870 fluorescence intensity (a.u.); for “CACAGCTTCTTAATTACTCCACCTTAATTAATCGATTAATCGGAGTCACCTAGTGCAG”, 8680 fluorescence intensity (a.u.).
For “AAAGGTGAGTAGTGGTTTCTGGGTTGCGTCTCCCTTTTTCCGGAGTCACCTAGTGCAG” the value was 12600 fluorescence intensity (a.u.); for “AGTCCGTGCTGCAGATCTGCTCTTTTCTCTTCGTTTAACTCGGAGTCACCTAGTGCAG”, 10300 fluorescence intensity (a.u.); for “GAAGAGGAGAGAGGAAGAGAGGTGGAAAGGGGAGGGGAAGCGGAGTCACCTAGTGCAG”, 9460 fluorescence intensity (a.u.).
As for “CGTCCAGTCCGCTCCCTCCCTCATTCATTCGGTTCGGTAACGGAGTCACCTAGTGCAG”, the binding signal was 8870 fluorescence intensity (a.u.).
Under “TCAGCTATCATAGTCTTCTAGAATGCTCTTCTTGTCAGATCGGAGTCACCTAGTGCAG” stands 8220 fluorescence intensity (a.u.); under “TTAACCACAGTGCCGTTCTCTAGCCACCATCTCAGCAGCACGGAGTCACCTAGTGCAG”, 8220 fluorescence intensity (a.u.); under “CGCGCGCGCGCGCGTACGTGGGAACAGAGAGCGGCGCCGACGGAGTCACCTAGTGCAG”, 27900 fluorescence intensity (a.u.).
As to “CCGGTATTGATGTGTTCCCCAAGCCAAAAAAAAAAAGAAGCGGAGTCACCTAGTGCAG”, the binding signal is 64800 fluorescence intensity (a.u.).
Under “ATTTATAGAGGTTGGGTGTGCATGTGTGGTGAGCATATTTCGGAGTCACCTAGTGCAG” stands 8820 fluorescence intensity (a.u.); under “CGTTCTCTGTCTGTCCCGCACTCCCGCCTTTTGCCAAAGCCGGAGTCACCTAGTGCAG”, 9610 fluorescence intensity (a.u.).
Turning to “GCATGGTGGCGGCGGGAAGGAGGAGTGGGGCGGCGGGTGCCGGAGTCACCTAGTGCAG”, the binding signal is 16100 fluorescence intensity (a.u.).
Under “GTCGGCGCCCATAGTTTTTTTCCGCAAGGGTTTTCTACGTCGGAGTCACCTAGTGCAG” stands 8810 fluorescence intensity (a.u.).
In the case of “TTTTGTTCGCTACTATAGGCCCACACGTCTGTGCCCATGGCGGAGTCACCTAGTGCAG”, the binding signal was 8660 fluorescence intensity (a.u.).
For “TCTCTCTTTCTTTCTATTTTTCTTTTCAGTCAGGTTAGTACGGAGTCACCTAGTGCAG” the value was 11000 fluorescence intensity (a.u.); for “TACTACTGTACTACTCTCAGTCTCTCGGCTTCTAGACTAGCGGAGTCACCTAGTGCAG”, 8600 fluorescence intensity (a.u.); for “GAATGGTCAAACACGTACTAAAAAAGTCAACGGTGTCAAACGGAGTCACCTAGTGCAG”, 17500 fluorescence intensity (a.u.).
Under “CGTTTGTACTGTGTGGTGGTTGGTGATTGGGTGTTGTGCCCGGAGTCACCTAGTGCAG” stands 13900 fluorescence intensity (a.u.).
For “GTGTATTTATGGTTTTTTTTTCAACGTTTGACCATCCGTTCGGAGTCACCTAGTGCAG”, the binding signal was 12300 fluorescence intensity (a.u.).
For “ACCATGGGCGCACACGCTTCACTGCGTCTTTTTCCATCCACGGAGTCACCTAGTGCAG” the value was 8320 fluorescence intensity (a.u.); for “ATGTTTGACACCGTTGACTTTTTAGTACGTGTTTGACCATCGGAGTCACCTAGTGCAG”, 28200 fluorescence intensity (a.u.).
For “GAGTTTTCCGTGTGGAGGGTGTGGATTTTTTCGTGTGTTCCGGAGTCACCTAGTGCAG” the value was 15500 fluorescence intensity (a.u.).
With “ACCTCGGTAATAAAAGATGATCTAACGTAAAATTTATTATCGGAGTCACCTAGTGCAG”, the binding signal was 23300 fluorescence intensity (a.u.).
For the sequence “GGTCGCCGGATCGCGGGAGGGAGGGAGGGAGGGAGGGAGGCGGAGTCACCTAGTGCAG”, the binding signal is 14100 fluorescence intensity (a.u.).
Regarding “CCCACCGCTCCTCCGCGCCACGCTTCCTCGCCGCGCGCGCCGGAGTCACCTAGTGCAG”, the binding signal was 8390 fluorescence intensity (a.u.).
Take “GCAGGCGGCGGAGGATTTTTGGGAGGGGAAAACGGCGAGTCGGAGTCACCTAGTGCAG”: the binding signal is 8540 fluorescence intensity (a.u.).
Regarding “TCTCTTTTCTTTTCTTTCTTTTTATTTTGTTGTTCCTTTACGGAGTCACCTAGTGCAG”, the binding signal is 12600 fluorescence intensity (a.u.).
Under “GTAATTAACCAGAATTCAGGTTTTGTCAGTGCCACCATCACGGAGTCACCTAGTGCAG” stands 9850 fluorescence intensity (a.u.); under “GGCCGGTAGGGGTAGAACGGTCATTTCGTGCGCGGGGAGGCGGAGTCACCTAGTGCAG”, 9810 fluorescence intensity (a.u.).
With “TTTACATCTAATATTTTTTATTTGGGGTTCAGCGGGCATTCGGAGTCACCTAGTGCAG”, the binding signal was 11100 fluorescence intensity (a.u.).
For “CTAGTAGTGCACACAAGCGGCAGCAGGAGGGGAGGGTGGTCGGAGTCACCTAGTGCAG” the value was 9190 fluorescence intensity (a.u.).
For “CAGGGTTTGGATGTGGATATGGTTTCTTCAAGGGTATTTTCGGAGTCACCTAGTGCAG” the value was 16400 fluorescence intensity (a.u.); for “GACCGCCGCCGCTTGAGCTGACCTGACCCCGAGCCGAGCCCGGAGTCACCTAGTGCAG”, 8250 fluorescence intensity (a.u.).
Under “TGGGGTATGTGTGCTTGGTTATGTGTGCATCTTAGTTATACGGAGTCACCTAGTGCAG” stands 19300 fluorescence intensity (a.u.).
Take “CGTTGACTTTTTTTCAACGTTTAATAATTTATCTTATTCACGGAGTCACCTAGTGCAG”: the binding signal was 12900 fluorescence intensity (a.u.).
